Only a selection was taken, and hits are over-represented in it overall.
Cruzain inh noDet = inhibitors of Trypanosoma cruzi cruzain without detergent; P25779; purified cruzain, Z-FR-AMC fluorescence, no detergent; Potency, µM, usual class: inhibitors; actives 2.3% (n = 200,000); AID 1476; also: nearly all actives have a fitted effect of over 40% in size
Target sequence (P25779 123-467 limits assumed): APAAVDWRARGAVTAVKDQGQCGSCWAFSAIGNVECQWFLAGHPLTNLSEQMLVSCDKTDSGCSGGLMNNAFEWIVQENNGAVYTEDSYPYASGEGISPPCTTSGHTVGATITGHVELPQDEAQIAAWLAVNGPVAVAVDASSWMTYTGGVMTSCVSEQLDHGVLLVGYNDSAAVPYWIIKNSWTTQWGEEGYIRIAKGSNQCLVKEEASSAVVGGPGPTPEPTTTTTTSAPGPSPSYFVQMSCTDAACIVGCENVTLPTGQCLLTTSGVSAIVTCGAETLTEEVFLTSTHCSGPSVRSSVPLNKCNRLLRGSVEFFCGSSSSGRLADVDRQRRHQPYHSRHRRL
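Detergent-free condition (0.00005% Triton X-100) in acetate buffer pH 5.5 with DTT. 1.5 nM enzyme and compound were pre-mixed 15 min, then 2 uM Z-FR-AMC substrate added; reaction progress from fluorescence change between first and third reads (60 s).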
Giardia FBPA inh = blocks Giardia fructose-bisphosphate aldolase activity; A8B2U2; purified Giardia FBPA; Potency, µM (top dose mostly 59.6 µM), hits mostly inhibitors; actives 0.71% (n = 290,000); AID 2451; also: nearly all actives have a fitted effect of over 55% in size
Target sequence (A8B2U2 whole entry, looked up): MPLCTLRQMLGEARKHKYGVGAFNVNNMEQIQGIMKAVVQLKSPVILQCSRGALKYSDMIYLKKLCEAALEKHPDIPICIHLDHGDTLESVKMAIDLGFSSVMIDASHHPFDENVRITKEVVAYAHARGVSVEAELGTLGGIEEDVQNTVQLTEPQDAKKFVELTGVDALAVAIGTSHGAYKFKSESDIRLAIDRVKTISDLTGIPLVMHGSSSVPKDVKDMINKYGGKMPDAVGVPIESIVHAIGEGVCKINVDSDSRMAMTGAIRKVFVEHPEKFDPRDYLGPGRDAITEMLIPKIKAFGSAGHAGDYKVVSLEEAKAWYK
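Giardia FBPA (40 nM reagent) was preincubated 10 min at RT with compound (up to 57.5 uM final), then substrate plus GAPDH/TPI/NAD/arsenate coupling system with diaphorase/resazurin was added; resorufin fluorescence (525/598 nm) was read after 20 min.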
Cruzain inh Det = cruzain (T. cruzi) inhibition with detergent. purified cruzain, Z-FR-AMC fluorescence, 0.01% Triton. actives 0.43% (n = 200,000). AID 1478. P25779. Potency, µM, hits mostly inhibitors; also: nearly all actives have a fitted effect of over 40% in size
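Detergent-containing arm of a paired screen for aggregation-based inhibition: 0.01% Triton X-100 present. Cruzain at 1.5 nM cleaved 2 uM Z-FR-AMC at pH 5.5 with 5 mM DTT; AMC fluorescence gain over 60 s measured activity.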
Large screens that a line does not name were inactive. Calls follow the shape of the dose curve; as a rule, active = well fitted curve in the direction sought with a large enough effect; inconclusive = small, poorly fitted or top-dose-only effect, or another doubt; inactive = no such curve, though single readings can be large; an effect the other way counts as inactive or inconclusive.

CC1CN(C(=O)N2CCC(C(=O)NC3CCCCCC3)CC2)c2ccccc2O1 (stereo not drawn)	Cruzain inh noDet 7.9µM (no result: Giardia FBPA inh)
CCCCn1c(CCNC(=O)c2ccc(F)cc2)nc2ccccc21	Cruzain inh Det 7.1µM (no result: Giardia FBPA inh)
O=C(O)c1cccc(-c2ccc(/C=N/NC(=O)c3cccnc3)o2)c1	none
CCOc1ccc(/C=C/c2nc(C#N)c(Nc3ccc(OCC)cc3)o2)cc1	none (no result: Giardia FBPA inh)
COc1ccccc1CCNC(=O)c1cccn1-c1nnc(N2CCCC2)s1	none (no result: Giardia FBPA inh)
COC(=O)c1ccc(-c2nc(O)c(C)s2)cc1	none (no result: Cruzain inh noDet, Cruzain inh Det)
CNC(=S)NNc1nncc2ccccc12	none (no result: Cruzain inh noDet, Cruzain inh Det)
O=C(COC(=O)/C=C/c1ccc2c(c1)OCO2)Nc1ccccc1	none (no result: Cruzain inh noDet, Cruzain inh Det)
COc1ccc(NC(=O)c2cc3c(=O)n(Cc4cccs4)ccc3nc2C)c(OC)c1	Cruzain inh noDet inconclusive (no result: Giardia FBPA inh)
COc1ccc(C2=CSC3=C(C(=O)c4cccc(S(=O)(=O)N(C)C)c4)CCN23)cc1	Cruzain inh noDet 25.1µM
CCn1c(=N)c(C(=O)NCc2cccnc2)cc2c(=O)n3cccc(C)c3nc21	Cruzain inh noDet inconclusive, Cruzain inh Det inconclusive
COc1cc(Cl)c(C)cc1NC(=O)CC(c1ccc(F)cc1)N1Cc2ccccc2C1=O (stereo not drawn)	none (no result: Giardia FBPA inh)
COc1ccc(Cl)cc1N1Cc2ccccc2C1	Cruzain inh noDet 25µM
COc1ccc(NC(=O)c2oc3ccccc3c2NC(=O)C23CC4CC(CC(C4)C2)C3)c(OC)c1	Cruzain inh noDet inconclusive (no result: Giardia FBPA inh)
COc1cc2oc(=O)cc(-c3ccc(-c4ccc(C)cc4)cc3)c2c(OC)c1OC	none
CCN(c1ccccc1C)S(=O)(=O)c1nnc(NC(=O)c2ccc(OC)c(OC)c2)s1	none (no result: Giardia FBPA inh)
COc1ccc(/C=C/C(=O)C(C(N)=O)=C2SCCS2)cc1	none
C=C1CCC[C@]2(C)C[C@H]3OC(=O)C(CNCCN(C)C)[C@H]3CC12 (stereo partly drawn)	none (no result: Cruzain inh noDet, Cruzain inh Det)
CN1CCN(S(=O)(=O)c2ccc(NC(=S)NC(=O)C3CCCCC3)cc2)CC1	none (no result: Cruzain inh noDet, Cruzain inh Det)
CCOC(=O)c1c(NC(=O)CN2C(=O)NC3(CCCCCC3)C2=O)sc(C)c1-c1ccc(C)cc1	Cruzain inh noDet inconclusive
CCCCNC(=O)c1cc2c(=O)n3cccc(C)c3nc2n(Cc2ccccc2)c1=N	Cruzain inh noDet inconclusive, Cruzain inh Det 28µM
CSCC[C@H](NC(=O)[C@H](CC(C)C)NC(=O)[C@@H]1CCCN1C(=O)[C@H](Cc1ccccc1)NC(=O)[C@H](Cc1ccccc1)NC(=O)[C@H](CCC(N)=O)NC(=O)[C@H](CCC(N)=O)NC(=O)[C@@H]1CCCN1C(=O)[C@H](CCCCN)NC(=O)[C@@H]1CCCN1C(=O)[C@@H](N)CCCN=C(N)N)C(N)=O	none (no result: Cruzain inh noDet, Cruzain inh Det)
O=S(=O)(c1cccc(-c2nc3ccccc3s2)c1)N1CCCC1	none
COc1ccc(OC)c(N2Cc3ccccc3C2)c1	Cruzain inh noDet inconclusive, Giardia FBPA inh inconclusive
Cc1cc(C)c(S(=O)(=O)NCC(c2ccc(N(C)C)cc2)N2CCc3ccccc32)c(C)c1 (stereo not drawn)	Cruzain inh noDet 20µM (no result: Giardia FBPA inh)
Cc1ccc(NS(=O)(=O)c2ccc(Cl)c(NC(=S)NC(=O)C3CCCCC3)c2)cc1Cl	Cruzain inh noDet 32µM
O=C(CNC(=O)c1ccccc1)NCC(=O)OCC(=O)c1ccc(F)cc1	none
O=c1[nH]c(CN2CCN(c3ccccc3O)CC2)nc2scc(-c3ccccc3Cl)c12	none (no result: Cruzain inh noDet, Cruzain inh Det)
N=c1c(S(=O)(=O)c2ccccc2)cc2c(=O)n3ccccc3nc2n1CC1CCCO1 (stereo not drawn)	Cruzain inh noDet inconclusive, Cruzain inh Det 32µM
CC1=CC(=O)C(C(C)C)=C/C1=N/OS(=O)(=O)c1ccccc1	Giardia FBPA inh 19.9µM (no result: Cruzain inh noDet, Cruzain inh Det)
COc1ccc(N(C)S(=O)(=O)c2cccc(C(=O)NC3CCC(C)CC3)c2)cc1 (stereo not drawn)	none (no result: Cruzain inh noDet, Cruzain inh Det)
O=C(NCc1cccc(F)c1)c1ccccc1NC(=O)c1nsc2ccccc12	Cruzain inh noDet inconclusive (no result: Giardia FBPA inh)
CCOC(=O)c1c(C2COc3ccccc3O2)csc1N (stereo not drawn)	none
CC(=O)c1cccc(NC(=O)C(OC(=O)c2cccs2)c2ccccc2)c1 (stereo not drawn)	Cruzain inh noDet 32µM
CCn1c(=O)c(C(=O)NNC(=O)c2ccccc2)c(O)c2ccccc21	none (no result: Cruzain inh noDet, Cruzain inh Det)
Cc1ccc2c(c1)N(C(=O)c1ccco1)C(C)(C)c1ssc(=S)c1-2	Cruzain inh noDet 31.6µM
Cc1ccc(OCC(=O)NCC2(N3CCOCC3)CCCCC2)cc1C	none (no result: Giardia FBPA inh)
Cc1ccc(-c2ccc(C(=O)NCc3ccc(Cl)cc3)o2)c2ccccc12	Cruzain inh noDet 25.1µM, Cruzain inh Det inconclusive
CN(C)Cc1c(O)ccc2c3c(c(=O)oc12)CCCCC3	Cruzain inh noDet inconclusive, Cruzain inh Det 22.4µM
Cc1ccc(/C=C/C(=O)c2nc3ccccc3[nH]2)cc1	none
COc1cccc(/C=C2\N=C(C3CCCCC3)OC2=O)c1OC	none (no result: Cruzain inh noDet, Cruzain inh Det)
c1ccc(-c2ccc(N3CCCC4(CCNCC4)C3)cc2)cc1	Cruzain inh noDet 31.6µM
CCCC/C=C/[C@@H](c1ccccc1)C1COC(=O)CC1O (stereo partly drawn)	none (no result: Cruzain inh noDet, Cruzain inh Det)
COc1cc(S(=O)(=O)NCCc2c(C)[nH]c3ccc(C)cc23)ccc1Br	none (no result: Giardia FBPA inh)
Cc1c(C(=O)N/N=C/c2ccccc2)[nH]c2ccc(Cl)cc12	none
CCCN(C(=O)Cn1ncc2c1-c1ccccc1OC2)c1cccc(C)c1	none (no result: Giardia FBPA inh)
CCC(=O)Nc1ccc(-c2cc(-c3ccccc3)nc(-c3ccc(NC(=O)CC)cc3)n2)cc1	none
Cc1ccc(/C=C/C(=O)Nc2nc3ccccc3[nH]2)cc1	Cruzain inh noDet 25.1µM
CCc1nnc(NS(=O)(=O)c2ccc(NC(=S)NC(=O)c3ccccc3)cc2)s1	none
C=CCn1c(C)cc(-c2csc(N)n2)c1C	Cruzain inh noDet inconclusive
CCOC(=O)c1ccc(N2C(=O)c3n[nH]c(-c4cccs4)c3C2c2ccc(OCC)cc2)cc1 (stereo not drawn)	Cruzain inh noDet inconclusive (no result: Giardia FBPA inh)
CCn1c(=O)c(C(=O)NNS(=O)(=O)c2ccc(Cl)cc2)c(O)c2ccccc21	Cruzain inh noDet 25.1µM
COc1ccc(OC)c(CCNC(=O)c2nn(C)c3c2CSc2ccccc2-3)c1	none (no result: Giardia FBPA inh)
COc1ccc2nc(NC(=O)C3CCCN(S(=O)(=O)c4cccs4)C3)sc2c1 (stereo not drawn)	Cruzain inh noDet 25µM
CCOc1ccc(NC(C)C(=O)N/N=C/c2ccc([N+](=O)[O-])cc2)cc1 (stereo not drawn)	none (no result: Cruzain inh noDet, Cruzain inh Det)
CCOC(=O)Cc1csc(NC(=O)COc2ccc(N(C)S(=O)(=O)c3ccc(C)cc3)cc2)n1	none
CC(=O)c1cccc(NC(=O)COC(=O)[C@@H](NC(=O)OCc2ccccc2)C(C)C)c1	Cruzain inh noDet 25.1µM, Cruzain inh Det 15.8µM
C(=N\Nc1nc(-c2ccccc2)cs1)/c1ccncc1	none (no result: Cruzain inh noDet, Cruzain inh Det)
Oc1ccc(-c2cn3c(n2)SCC3)cc1	none
COc1ccc(CCN(Cc2ccccn2)C(=S)Nc2ccc(C)cc2)cc1OC	none (no result: Cruzain inh noDet, Cruzain inh Det)
O=C(Nc1ccc(OC(=O)c2ccccc2)c(-c2nc3ccccc3s2)c1)c1ccccc1	Cruzain inh noDet 7.9µM
Cc1ccc(OCC(=O)Nc2ccc(-c3nc4ccc(C)cc4o3)cc2)cc1	Cruzain inh noDet 25µM (no result: Giardia FBPA inh)
CCNC(=O)c1cc2c(=O)n3cccc(C)c3nc2n(CCc2ccccc2)c1=N	Cruzain inh noDet inconclusive, Cruzain inh Det inconclusive
O=C(CSc1nnc(SCc2cccc3ccccc23)s1)N=Nc1c(O)[nH]c2ccccc12	Cruzain inh noDet 7.94µM
N#Cc1c(NC(=O)CN2CCOCC2)oc(-c2ccccc2)c1-c1ccccc1	Cruzain inh noDet inconclusive
